FadD28 binding: inhibitors of FadD28 bisubstrate probe binding, primary screen, biochemical, fluorescence polarization, single point. Mycobacterium tuberculosis FadD28 fatty-acid-AMP ligase. inhibition, % at 12.5 µM. 0.22% of 360,000 active; in the data active = inhibition above about 8.5%, passing the limit was not always enough
FBA Mtb inh: Mtb FBA enzyme inhibitors, primary screen, biochemical, fluorescence, strain H37Rv; 2.3% of 360,000 active; AID 588726, 2011; inhibition, % at 1 µM; purified M. tuberculosis FBA, fluorescence read-out; in the data active = inhibition above about 27%;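 note: 0% = vehicle and 100% = reference inhibitor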
Mtb BioA inh: M. tuberculosis BioA enzyme inhibitors, primary screen, biochemical, plate reader, single point, HTS; 7,8-diaminopelargonic acid synthase BioA (Mycobacterium tuberculosis); purified M. tuberculosis BioA enzyme; 0.096% of 360,000 active; inhibition, % at 9.99 µM; in the data active = inhibition above about 40%
GDH-TPI inh: GDH-TPI coupling enzyme inhibitors, primary screen, artefact control for M. tuberculosis FBA inhibitor project, biochemical, absorbance, full deck | GDH-TPI coupled enzyme counterscreen, NADH absorbance | inhibition, % at 4.8 µM | 1.2% of 360,000 active; in the data active = inhibition above about 30%;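 note: 0% = DMSO wells and 100% = wells lacking the enzyme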
Rv3671c protease: Rv3671c serine protease inhibitors, primary screen, biochemical, fluorescence polarization, M. tuberculosis H37Rv; AID 2606, 2010; inhibition, % at 5.96 µM; P9WHR9; 0.048% of 320,000 active; in the data active = inhibition above about 38%;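 note: extracellular domain of Rv3671c used as enzyme; 0% = enzyme with DMSO and 100% = no enzyme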
Target sequence (P9WHR9 whole entry, looked up, the tested form may be a part): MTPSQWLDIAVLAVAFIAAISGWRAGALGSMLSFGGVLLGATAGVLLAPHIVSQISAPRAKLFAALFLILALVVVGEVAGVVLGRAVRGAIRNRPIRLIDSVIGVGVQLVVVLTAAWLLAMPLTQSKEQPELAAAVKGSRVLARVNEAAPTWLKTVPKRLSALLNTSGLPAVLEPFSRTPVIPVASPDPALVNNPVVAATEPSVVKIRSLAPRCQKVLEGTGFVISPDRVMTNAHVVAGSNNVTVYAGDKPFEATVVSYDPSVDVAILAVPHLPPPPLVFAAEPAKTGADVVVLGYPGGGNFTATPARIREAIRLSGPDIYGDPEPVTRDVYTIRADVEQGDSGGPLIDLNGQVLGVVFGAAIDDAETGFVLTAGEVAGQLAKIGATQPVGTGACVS
* marks the source's active call; other numbers are inactive results; · = not tested or not shown; + = active, no number. Sampled rows, rich in hits. Any-hit rate of the full collection: about 3%.

SMILES	FadD28 binding	FBA Mtb inh	Mtb BioA inh	GDH-TPI inh	Rv3671c protease
COc1ccccc1C=NN=Cc1ccccc1OC	-2	-2	0	31*	·
Cc1cccc2cc(C#N)c(NCCNS(=O)(=O)c3ccccc3)nc12	-3	13	·	-3	-15
CC(=O)c1ccc(N2CCN(S(=O)(=O)c3cn(C)cn3)CC2)cc1	1	3	17	37*	-5
O=S(=O)(Cc1ccccc1)N1CCCCN2[C@H](CO)[C@H](c3ccc(-c4cncnc4)cc3)[C@H]2C1	·	·	-1	·	·
COc1cccc(/C=N/NC(=O)c2c(C)nc3ccc(Br)cn23)c1	-2	2	0	13	3
CCOC(=O)c1cnc2c(-c3ccc(Cl)cc3)cnn2c1C	-1	-2	·	1	3
O=S(=O)(N[C@@H]1CC[C@H](CCn2cc(-c3cccc(F)c3)nn2)O[C@@H]1CO)c1ccc(Cl)cc1	·	·	7	·	·
C[C@@H]1CN([C@@H](C)CO)S(=O)(=O)c2ccc(C#CC3CCCC3)cc2O[C@H]1CN(C)C(=O)C1CC1	·	·	0	·	·
CNC(=O)C[C@@H]1CC[C@@H]2[C@@H](COc3ccc(NS(=O)(=O)c4ccc(F)cc4)cc3C(=O)N2C)O1	·	·	-2	·	·
CCNC(=O)C[C@H]1CC[C@H]2[C@H](COc3ccc(NC(=O)Nc4cccc(Cl)c4)cc3C(=O)N2C)O1	·	·	-2	·	·
CNC(=O)c1cc2ccc(OC)cc2oc1=O	-2	+	-1	30	1
C[C@H](CO)N1C[C@H](C)[C@H](CN(C)C(=O)c2ccc(F)cc2)Oc2cc(-c3cccc(C#N)c3)ccc2S1(=O)=O	·	·	0	·	·
Cc1cccn2c(=O)c3cc(C(=O)NCCN4CCOCC4)c(=N)n(CCCN4CCOCC4)c3nc12	0	114*	0	7	-3
Cc1cc(=O)oc2cc(OCC(=O)NCC3CCC(C(=O)O)CC3)ccc12 (stereo unspecified)	-3	15	0	-3	1
CCNC(=O)/C(C#N)=C/c1c(N2CCCCCC2)nc2c(C)cccn2c1=O	-1	-2	4	13	-2
C[C@@H]1CN([C@@H](C)CO)C(=O)Cc2cc(N(C)C)ccc2O[C@@H]1CN(C)C(=O)Nc1ccc(F)cc1	·	·	-3	·	·
CC(C)C(=O)Nc1ccc2c(c1)C(=O)N(C)[C@@H]1CC[C@H](CC(=O)NCc3ccccc3)O[C@@H]1CO2	·	·	8	·	·
COc1ccc2cc(C(=O)C3CCCN(C(=O)c4cc(=O)n(C)c(=O)n4C)C3)ccc2c1 (stereo unspecified)	-3	125*	0	12	-1
CCN(CC)S(=O)(=O)c1ccc(N/N=C(\C)c2ccncc2)c([N+](=O)[O-])c1	-1	0	·	1	3
CN(C)CCNc1ncnc2c1sc1nc(N3CCOCC3)c3c(c12)CC(C)(C)SC3	-5	5	0	28	-10
COc1cc(/C=N/NC(=O)c2cccc(NC(=O)c3ccccc3)c2)ccc1O	-1	-5	-3	37*	16
Cc1ccc2cc3cc(C(=O)NCCN4CCOCC4)oc3nc2c1	-2	91*	-1	48*	-3
CO[C@H](CN(C)S(=O)(=O)c1ccccc1)[C@@H](C)CN(C(=O)Nc1ccccc1F)[C@H](C)CO	·	·	1	·	·
O=C(NCc1ccco1)/C(=C/C=C\c1ccccc1)NC(=O)c1ccc(Br)o1	-3	-9	·	35*	-5
O=C(O)c1cc2c(ccc3ccccc32)oc1=O	-3	+	-2	10	-1
SMILES	FadD28 binding	FBA Mtb inh	Mtb BioA inh	GDH-TPI inh	Rv3671c protease
COc1ccc2[nH]c3c(=O)n(CCN4CCOCC4)cnc3c2c1	-3	152*	-1	31*	1
Cc1ccccc1C(=O)Nc1cccc(NC(=O)c2ccc(-c3ccc(Br)cc3)o2)c1	0	-2	-1	34*	-5
COC(=O)C(C)Oc1ccc2cc(-c3ccccc3)c(=O)oc2c1 (stereo unspecified)	0	+	0	17	2
COc1cccc(C=C2SC(=S)NC2=O)c1	-5	-2	·	31*	·
CO[C@H]1CN(C)C(=O)c2ccc(NC(=O)Nc3ccc(Cl)cc3)cc2OC[C@H](C)N(C(=O)Nc2c(C)noc2C)C[C@H]1C	·	·	-2	·	·
CC(=O)N1CCc2cc(S(=O)(=O)NCCC(=O)N3CCc4ccccc4C3)ccc21	0	-2	9	3	-3
Cc1cc(=O)oc2cc(OCCSCCN3CCCCC3)ccc12	-2	26	2	36*	-4
C[C@@H]1CN([C@H](C)CO)C(=O)c2cc(NC(=O)CCN3CCOCC3)ccc2O[C@@H]1CN(C)C(=O)Nc1ccc2c(c1)OCO2	·	·	-1	·	·
COc1cc(OCc2ccccc2)c2c(CCC(=O)O)cc(=O)oc2c1	-3	+	·	22	·
O=C(C[C@@H]1C[C@@H]2c3cc(NC(=O)C4CCOCC4)ccc3O[C@@H]2[C@@H](CO)O1)NCCc1ccccc1	·	·	-1	·	·
C[C@@H](NC(=O)C[C@H]1C=C[C@@H](NS(=O)(=O)c2cccc(F)c2)[C@H](CO)O1)c1ccccc1	·	·	0	·	·
CCOC(=O)C(C(=O)OCC)C1N=C(N)N=C2Oc3ccccc3N21 (stereo unspecified)	-2	5	1	49*	2
Nc1ccc(C(=O)Nc2ccc3c(O)cc(S(=O)(=O)O)cc3c2)cc1	15*	0	5	14	·
COc1ccc(C(=O)Nc2cccc(/C=C/c3nc4ccccc4c(=O)[nH]3)c2)cc1	-3	1	·	39*	-94
N#CC(=Cc1ccc(O)cc1)C(N)=C(C#N)C#N	0	10	3	37*	7
CO[C@H]1CN(C)C(=O)c2cc(NC(=O)c3ccno3)ccc2OC[C@H](C)N(S(C)(=O)=O)C[C@H]1C	·	·	4	·	·
Cc1ccc(N=C2NC(=O)CS2)c(C)c1	-1	2	1	-11	-11
COc1cccc(C(=O)Nc2ccc3c(c2)C(=O)N(C)[C@@H]2CC[C@@H](CC(=O)NCC4CC4)O[C@H]2CO3)c1	·	·	-2	·	·
COc1ccc2c(C)c(Cl)c(=O)oc2c1	-2	153*	1	16	5
COc1ccccc1CNC(=O)c1c(N)n(CCCN2CCOCC2)c2nc3ccccc3nc12	-4	82*	-1	14	·
CCNC(=O)C[C@@H]1CC[C@@H]2[C@@H](COc3ccc(NC(=O)c4cscn4)cc3C(=O)N2C)O1	·	·	0	·	·

Screens (PubChem)
